Screening results (PubChem)
HCV inhibitor: inhibitors of hepatitis C virus infection | Huh7.5.1 HCVcc-Cre infection, luciferase reporter, 44 h | AID 651820 | Potency, µM (titrated, usually from 41.8 µM), for the others: top-dose activity change, negative = inhibition, usual class: inhibitors | 340,000 compounds, 3.4% hits; also: potency is read from the fitted curve at half-maximal effect; % is scaled to controls: 0 for no effect and ±100 for the full control effect
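Seed cells (1,000/well) for 4 h; treat with compound and infect with HCVcc-Cre, moi about 0.5. Incubate 44 h, then detect luciferase activity.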
Sm TGR inh: inhibitors of Schistosoma mansoni thioredoxin glutathione reductase; Q962Y6; purified TGR, DTNB reduction, TNB absorbance 405 nm; Potency, µM (titrated, usually from 114 µM), without a hit: at the highest dose activity change, negative = inhibition, hits mostly inhibitors; 360,000 compounds, 3% hits; AID 485364; also: potency is read from the fitted curve at half-maximal effect; % is scaled to controls: 0 for no effect and ±100 for the full control effect; nearly all actives have a fitted effect of over 60% in size
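TGR 20 nM + NADPH 100 uM (dispensed conc.), cpd preinc 15 min RT; start with NADPH (500 uM addition) then DTNB (15 mM addition). Kinetic TNB absorbance, 405 nm filter. Four-parameter Hill fit across titration.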
Pf growth 48h: P. falciparum growth inhibition at 48 hours (one generation). AID 504832. 310,000 compounds, 5.9% hits. Potency, µM (titrated, usually from 28.7 µM), for inactives: top-dose activity change, negative = inhibition, most hits filed as inhibitors. P. falciparum luciferase growth in erythrocytes, 48 h; also: potency is read from the fitted curve at half-maximal effect; % is scaled to controls: 0 for no effect and ±100 for the full control effect
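Parasite viability was followed by luminescence of a genomically integrated firefly luciferase. Cultures held 0.1% parasitemia at 2% hematocrit (final), incubated under 5% CO2 at 37 C.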
SARS PLpro yeast: SARS-CoV PLP inhibition in yeast; S. cerevisiae expressing SARS-CoV PLpro, growth rescue; Potency, µM (highest dose often 32.9 µM), without a hit: at the highest dose activity, positive = growth rescue, actives largely listed as activators; 330,000 compounds, 0.19% hits; AID 485353; calls by dose curve; also: potency is read from the fitted curve at half-maximal effect; 0% is about no effect; nearly all actives have a fitted effect of over 55% in size
Pf growth 96h: P. falciparum growth inhibition at 96 hours | P. falciparum luciferase reporter growth, 96 h | 320,000 compounds, 6.9% hits | Potency, µM (doses to about 28.7 µM), inactives show at the top dose activity change, negative = inhibition, actives largely listed as inhibitors; also: potency is read from the fitted curve at half-maximal effect; % is scaled to controls: 0 for no effect and ±100 for the full control effect
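Plates of compound plus infected erythrocytes (2% hematocrit, 0.05% parasitemia final) incubate 96 hours, 37 C, 5% CO2. Detection reagent added; reduced luminescence from the parasites' luciferase reporter flags inhibition.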
HCMV inh: human cytomegalovirus inhibition; HFF cells, HCMV-luciferase reporter, 72 h; hits give low values; activity change, negative = inhibition, % at 57.5 µM; 410,000 compounds, 4.5% hits; AID 1259415; in the data active = activity change below about -60%; inconclusive = no clear call, values can overlap the other calls; inactive = above about -39%; also: % is scaled to controls: 0 for no effect and ±100 for the full control effect
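Compounds were evaluated in HFFs infected with an HCMV luciferase reporter virus (MOI 1 PFU/cell). Luciferase in lysates collected 72 h post infection served as the replication measure.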
The depositor's hits bear a star; ? = inconclusive; . = no result given; ! = a repeat was not active. In the library only some 15% were active in any assay of this set; here they are far more common. Unless noted, calls follow the shape of the dose curve; as a rule, active = well fitted curve in the direction sought with a large enough effect; inconclusive = small, poorly fitted or top-dose-only effect, or another doubt; inactive = no such curve, though single readings can be large; an effect the other way counts as inactive or inconclusive.

SMILES | HCV inhibitor | Sm TGR inh | Pf growth 48h | SARS PLpro yeast | Pf growth 96h | HCMV inh
O=c1ccn(C2CCCO2)c(=O)[nH]1 (configuration not stated) | 14% | . | . | . | . | -17
Cc1ccc(C(=O)N2CCC(c3c[nH]c4ccccc34)(c3c[nH]c4ccccc34)CC2)cc1 | . | 10% | . | . | . | -18
CN(Cc1cccs1)C(=O)c1ccc(S(=O)(=O)N2CCCCC2)cc1 | -2% | 11% | -16% | 1% | -7% | 0
O=C1NC2(CCCCC2)N=C1c1ccc(F)cc1 | . | 2% | ? | -12% | 22% | -74*
CCOC(=O)c1c(CSC(=N)N)n(-c2ccc(C)cc2)c2cc(Br)c(OC(C)=O)cc12 | ? | -18% | 7.4µM* | -7% | 3.3µM* | 24
CCOc1cc(/C=N\NC(=O)CN2CCOCC2)ccc1OCc1ccc(F)cc1 | 2% | 4% | 9.3µM* | -20% | 12µM* | 17
CCCN(c1ccccc1F)S(=O)(=O)c1cc(-c2cc(C)no2)ccc1OC | ? | 6% | ? | -1% | 15µM* | 0
CCOC(=O)c1sc2nc(CC(=O)OC)nc(NCc3ccc(Cl)cc3)c2c1C | 5.6µM* | -6% | . | 9% | ? | -107*
C/C(=N\Nc1nc(C)c(C)s1)c1ccc([N+](=O)[O-])cc1 | ? | 22µM* | ? | 4% | ? | 54
COc1ccc(C(=O)Nc2ccc(NC(=O)c3cc(OC)c(OC)c(OC)c3)cn2)cc1 | -21% | 1% | 2.1µM* | -7% | 32% | -30
CC(=O)Nc1cccc(OCC(O)Cn2cnc3ccccc32)c1 (configuration not stated) | 8% | -2% | -5% | -1% | 44% | 30
Cc1cc2cc3c(cc2nc1SCC(=O)N1c2ccccc2CC1C)OCO3 (configuration not stated) | 4µM* | 6% | ? | -24% | ? | -39
COC(=O)C1=C(O)/C(=C\c2cc(C)n(-c3ccc(F)cc3)c2C)N=C1C | -2% | 28µM* | ? | -4% | 7% | 9
COc1ccc(C(=O)N2CCC(c3noc4ccccc34)CC2)cc1OC | . | . | . | . | . | -65*
COc1ccc(-c2nnc(NC(=O)c3ccc(S(=O)(=O)N4CCCc5ccccc54)cc3)o2)cc1 | 10µM* | 7% | 12µM* | 10% | ? | .
COc1cccc(CNC(=O)CSc2ccc(-c3ccco3)nn2)c1 | 1% | 8.9µM* | -4% | 0% | 2% | -16
O=C(Nc1ccc(Br)cc1F)C1CCN(c2nc3ccccc3[nH]2)CC1 | . | 0% | . | . | . | 0
C=CCOc1ccc(/C=N/n2nnnc2N)cc1OC | 6% | . | . | . | . | 9
O=C(NCCN1CCOCC1)C(Sc1ccccc1)c1ccccc1 (configuration not stated) | 16% | 0% | 7% | 0% | -2% | -1
CCOCCn1c(=O)c2c(nc3n2CCCN3Cc2ccccc2)n(C)c1=O | -17% | 1% | -22% | -2% | ? | ?
C[C@H]1O[C@@H](O[C@H]2[C@@H](O)C[C@H](O[C@H]3[C@@H](O)C[C@H](O[C@H]4CC[C@@]5(C)[C@H](CC[C@@H]6[C@@H]5C[C@@H](O)[C@]5(C)[C@@H](C7=CC(=O)OC7)CC[C@]65O)C4)O[C@@H]3C)O[C@@H]2C)C[C@H](O)[C@@H]1O | ? | 31% | ? | 4% | 7.6µM*! | -100*
COc1cccc(CN(CC(=O)NCc2ccccc2)C(=O)c2csnn2)c1 | 10% | -10% | 12% | 10% | 17% | 3
O=C(O)C(Cc1ccccc1[N+](=O)[O-])N1C(=O)c2ccccc2C1=O (configuration not stated) | 6% | . | . | . | . | -9
O=C(CC1(O)C(=O)N(CCc2ccccc2)c2ccc(Br)cc21)c1ccccc1O (configuration not stated) | . | -2% | . | . | . | -77*
Nc1ccc(Oc2c(Cl)cccc2Cl)nc1 | -15% | ? | 35% | 0% | 10% | -10
SMILES | HCV inhibitor | Sm TGR inh | Pf growth 48h | SARS PLpro yeast | Pf growth 96h | HCMV inh
Cc1sc(NC(=O)CSc2nnc(N)s2)c(C#N)c1C | 0% | -34% | 23% | 0% | 21% | -4
O=C(Nc1nnc(C2CC2)o1)c1ccc(S(=O)(=O)N2CCCc3ccccc32)cc1 | -12% | 0% | . | 22% | ? | -16
CCCCCCSc1nnc2[nH]c(=O)cc(N)n12 | 24% | 0% | ? | 9% | 5.2µM* | 9
CCC1=Nc2cc(C(=O)NCCCOC)ccc2Sc2ccc(Br)cc21 | . | 1% | . | . | . | -87*
CN(C(=O)COC(=O)CSc1ccc(C(N)=O)cc1[N+](=O)[O-])C1CCCCC1 | -23% | 0% | 5% | 5% | 21% | -7
Cn1c(=O)c2[nH]c(CN(Cc3ccccc3)Cc3ccccc3)nc2n(C)c1=O | 12% | -7% | -8% | -1% | -29% | 16
Cc1nnc(SC(C)C)n(N)c1=O | 15% | -10% | 20% | 0% | -6% | -18
Cc1ccc(NC(=O)C2CCCN(c3nnc(C)c4c(C)n(-c5ccccc5)nc34)C2)c(Cl)c1 (configuration not stated) | . | 0% | . | . | . | ?
COc1ccc(NC(=O)c2ccco2)cc1NC(=O)C(C)Oc1ccc(Cl)cc1Cl (configuration not stated) | . | 4% | . | . | . | -80*
CCC(C)(C)NC(=O)C(c1ccc(OC)cc1)N(C(=O)CCC(=O)Nc1cc(C)on1)c1ccc2c(c1)OCO2 (configuration not stated) | 0% | -15% | ? | 6% | ? | 4
O=C(NC1CCCCC1)C(c1ccc(Cl)cc1)N(C(=O)c1cnccn1)c1ccc2c(c1)OCO2 (configuration not stated) | 9% | 2% | 10µM* | -1% | -15% | -1
Cc1cccc(N(CC(=O)NCCC2=CCCCC2)S(C)(=O)=O)c1C | -5% | -12% | 0% | -1% | . | 9
O=C(CC1(O)C(=O)N(Cc2ccccc2)c2ccc(Br)cc21)c1ccccc1 (configuration not stated) | . | 5% | . | . | . | 14
O=C(Nc1ccccc1N1CCCCC1)c1ncoc1-c1ccc(F)cc1 | ? | 2% | 3.3µM* | -1% | . | ?
O=C(NCc1ccccc1)C(c1ccc(O)cc1)N(C(=O)c1cnccn1)c1ccccc1 (configuration not stated) | 1% | 6% | -4% | 2% | -46% | -7
CCCS(=O)(=O)c1ncc(Cl)c(C(=O)N2CCN(c3ccc(OC)cc3)CC2)n1 | . | 11µM* | . | . | . | -103*
CCC(C)NC(=O)CCc1nnc2ccc(N3CCC(C)CC3)nn12 (configuration not stated) | -8% | -2% | 11% | 1% | 29% | -61*
CCN(c1ccccc1)S(=O)(=O)c1ccc(OC)c(NC(=O)c2cc(Cl)ccn2)c1 | -14% | 45µM* | ? | -5% | 6.6µM* | .
